# Data from PubChem BioAssay AID493008 (The Scripps Research Institute Molecular Screening Center, 2010).
# About 800 (0.24%) of roughly 340,000 compounds were called active. What follows is part of a selection rich in actives, with near analogues and random picks from the rest. Unmarked numbers belong to inactive results.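 Rule for the calls: active = activation above the mean over all tested compounds plus 3 SD (cut at about 30% in these data); inactive = the rest.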
# Target: Troponin I, cardiac muscle (Homo sapiens) + Troponin T, cardiac muscle (Homo sapiens) + Troponin C, slow skeletal and cardiac muscles (Homo sapiens) (UniProt P19429+P45379+P63316)
# Assay: cardiac RTF calcium sensitivity activators, primary screen, biochemical, IANBD-TnC fluorescence, EC20 calcium (AID 493008);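 note: rise in fluorescence read as greater calcium sensitivity of cardiac thin filaments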
# Details: IANBD-labeled TnC RTF fluorescence at EC20 calcium; at 7.2 µM; hits give high values; 0% EC20 calcium, 100% full calcium
row,SMILES,activation
1,CCOc1ccc(C2c3[nH]c4ccccc4c3CCN2Cc2cccn2-c2ncccn2)cc1 (stereo unspecified),1.17%
2,CCCC(O)(CCC)C(=O)NN(C(=O)CCl)c1cccc(C)c1,-2.77%
3,CCCc1ccc(OCC(O)CN2CCN(CCO)CC2)cc1 (stereo unspecified),-4.14%
4,CCOc1ccc(-n2cnnn2)cc1S(=O)(=O)N1CCC(C)CC1C (stereo unspecified),-1.75%
5,Cc1[nH]c(N)nc(=S)c1CCCNc1ccccc1,-2.1%
6,CCCCCCc1cc2cc(-c3nnc(-c4ccccc4)o3)c(=O)oc2cc1O,76.8% (active)
7,O=C(NCCc1c[nH]c2ccccc12)C1CCN(Cc2ccc(Br)cc2)CC1,-15.1%
8,COc1ccc(C2C(C#N)=C(N)Oc3cc(N)ccc32)cc1OC (stereo unspecified),2.36%
9,Nc1c(C(=O)c2cccs2)sc2nsc(SCCN3CCCCC3)c12,30.6% (active)
10,Cc1cc(OC(C)C(=O)NC2CC(C)(C)NC(C)(C)C2)c2c(C)cc(=O)oc2c1 (stereo unspecified),-6.45%
11,O=C1Nc2ccccc2/C1=C/c1ccnc2ccccc12,3.84%
12,C=CCNc1nnc(C)c2ccccc12,6.46%
13,COc1ccc(N2CC(C(=O)N[C@@H](C)C(=O)N3CCCCC3)CC2=O)cc1 (stereo partly specified),2.39%
14,C=CCC(C(=O)c1ccccc1)[N+](C)(C)CC=C (stereo unspecified),-2.42%
15,C=CCNc1nnc(SCC(=O)N2CCCCC2)c2ccccc12,33.8% (active)
16,Cc1ccc(CN2CCN(Cc3ccc4ncccc4c3)CC2CCO)cc1 (stereo unspecified),0.85%
17,O=C(c1cc2sccc2n1Cc1ccc(F)cc1)N1CCc2ccccc21,-0.47%
18,CCc1ccc2ncc(C(=O)c3ccccc3)c(N3CCOCC3)c2c1,6.46%
19,O=C(NCc1ccccc1CN1CCCC1)c1cccc(S(=O)(=O)Nc2ccc(F)cc2)c1,-1.12%
20,CC1(C)CC(=O)C/C(=N\NC(=O)c2cccs2)C1,9.93%
21,S=C(Nc1ccccc1)Nc1ccc2ccccc2c1,-10.4%
